The results in this text go back to the supplement of paper PMC6555819.

In one experiment the test system is RARb homodimer (NR concentration 270 nM). The experiment is described as follows: PBM binding z-score (relative to random genomic background probes); higher = stronger binding; sequences stand for … in GC…GCGATTGACAGCGTAGAATGAAGG
The essentials:
(§1)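 Custom Agilent 4×180K protein-binding microarrays carried double-stranded probes, each with a 34-nt variable region. These regions held direct-repeat seeds, single-nucleotide variants, half-site ablations and random human genomic background sequences. Ligand-free nuclear receptor dimers were incubated on the arrays for 1 h, antibodies against each partner (one per run) detected binding, and scanned fluorescence was regression-normalized. Binding z-scores take the random background probes as reference.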
CCTCCTAGGTCATGGTCAGCTAATCTACAGTATG came in with a PBM binding z-score of 3.55.

On to CCAGACAGGTGAAAGGTAACACAGTCTGGTACGC, for which the PBM binding z-score was determined as 1.1.

Turning to AGAACGAGGGCAATGAGTTGATAGCGCGGGTGGC, the PBM binding z-score was determined as 0.949.

For the sequence ATATGTAGGTTATCGGGTCAATCAGTTTGCGCAT, the PBM binding z-score is 3.02.

In the case of ACAGACAGATGAGTGAAGGTAACTCAGCTGGACG, the PBM binding z-score was -0.259.

With GCAGACAGGTGAAAAGCAGGTAACTCAGGGTGGC, the PBM binding z-score came out at 0.095.

Turning to TCGAGTAGGTTACCAAGGGGGCATTCAGCTTTCT, the PBM binding z-score was 1.98.

In turn, GCGACTGGGGCAAAGCAGGTTACCAAAAGGTTGG had a PBM binding z-score of 1.39.

ATATGTAGGTTACATCCAGGTCATTCAGGCTATG registered a PBM binding z-score of 3.23.

As to CCTACTGGGCCAAATGTCATTGATTCCAATGCTC, the PBM binding z-score was 0.556.

ACTGTTAGTTGACTTAGGGCAACCGATACGACGC gave a PBM binding z-score of 1.09.

With ATCTAAAGGTCGAGGTGAGTATAGAGAAAGGGAA, the PBM binding z-score turned out to be 3.3.

Sequence CCTAGTTGGTCAAGGGCACACACGCTATAGGTAC yielded a PBM binding z-score of 1.78.

With TCTTGTAGATCAACAGGAGGCTAAGAAAGATCGA, the PBM binding z-score is -0.642.

Sequence TCATATAGGTAAACAGGTGAAAATCCGTAAGTTA had a PBM binding z-score of 0.649.

Regarding CGTCCAAGGTCTATGCTAGGTCAGTGAAAGCATT, the PBM binding z-score came to 2.43.

CGTCCAAGGTCAAGGTCAGTGGAAGAGACTCGAA had a PBM binding z-score of 5.13.

AGAATGAGGTTATTAAGTTCAGGGAATTGCGGTC came in with a PBM binding z-score of 2.35.

For CCTTACGGGTCACTCCAGGTAATAGCATCGGAGT, the PBM binding z-score turned out to be 2.75.

On to ATCGAAAGGACGACGAGGTGAGTATACACCGTTT, for which the PBM binding z-score amounted to 0.685.

CGTCCAAGGTCATAGGAGGTCAGTGAAGACAGAT returned a PBM binding z-score of 5.19.

The sequence GATACAGGGTCAAGGCCAGAGAACGCGTATTGAT showed a PBM binding z-score of 3.34.

Consider TCTATTAGTTGAAAGGCAACCGACGAGTCCGTTT, for which the PBM binding z-score was -0.227.

CCGACTGGGGCAAAGGTTACCATCCTCAGTACGA had a PBM binding z-score of 2.19.

The sequence TCTTGTAGATCAAGCAGGATAAGAAAGCCTGAGT came in with a PBM binding z-score of -0.48.

On to AGACCGAGGGCACGCTGAGTTGATAGCAGAGTAG, for which the PBM binding z-score came to 1.33.

On to TCTAGTTGGTCACCGAGGTCACACACGACGGGTA, for which the PBM binding z-score came out at 4.5.

On to CGTGCAAGGTCAGCAGGTCAGTGAAAGCGACGTG, for which the PBM binding z-score was 4.76.

CCTCGCAGGACAACAGGAGGTCAGAGCTGCCAGA yielded a PBM binding z-score of 3.19.

As to ATCTCTAGATAAAAGTTCAGTGAATCCCGAGGAT, the PBM binding z-score amounted to 2.21.

Take CCTAGCAGGCCAGGGTCAATCAAGCATTTCGCTT: the PBM binding z-score is 2.92.

Sequence TCTTGTACATCAAAGGTTAAGAAAGCCGAAGCCT came in with a PBM binding z-score of 1.84.

The sequence ACTATTAGTTGAGACGAGGGCAACCGTTAGGTTG showed a PBM binding z-score of 1.22.

AGAATGAGGTTATTAAGATCAGGCAATTGCGGTC: the PBM binding z-score came to 0.685.

As for GCATATAGATAATACAAGGTGAAAGTCCGATTGT, the PBM binding z-score turned out to be 0.678.

Take GCTTGTAGATCAAGGTTAGGAAAGACTAAGCTAA: the PBM binding z-score is -0.185.

Turning to AGAATGATGTTATTAAGATCAGGGAATTGCGGTC, the PBM binding z-score was -0.502.

The sequence CCGACTGGGGCAAAGGTTACCATTCTCAGTACGA yielded a PBM binding z-score of 2.08.

For the sequence ATATGTAGGTTATCGGGTCATTTAGTTTGCGCAT, the PBM binding z-score was 3.08.

For TCATATAGGTAAATGCTAGGTTAAAGTCCGATCT, the PBM binding z-score was found to be 0.967.

Another experiment deals with RARg:RXRa (NR concentration 270 nM, RXRa partner concentration 90 nM). The experiment is described as above. Put shortly: as §1
As to CCTCCTAGGTCATGGTCAGCTAATCTACAGTATG, the PBM binding z-score turned out to be 3.91.

CCAGACAGGTGAAAGGTAACACAGTCTGGTACGC registered a PBM binding z-score of 1.72.

With AGAACGAGGGCAATGAGTTGATAGCGCGGGTGGC, the PBM binding z-score came to 0.964.

As for ATATGTAGGTTATCGGGTCAATCAGTTTGCGCAT, the PBM binding z-score amounted to 3.59.

For ACAGACAGATGAGTGAAGGTAACTCAGCTGGACG, the PBM binding z-score was 0.311.

Sequence GCAGACAGGTGAAAAGCAGGTAACTCAGGGTGGC came in with a PBM binding z-score of 0.178.

In the case of TCGAGTAGGTTACCAAGGGGGCATTCAGCTTTCT, the PBM binding z-score was 4.64.

GCGACTGGGGCAAAGCAGGTTACCAAAAGGTTGG showed a PBM binding z-score of 0.739.

Turning to ATATGTAGGTTACATCCAGGTCATTCAGGCTATG, the PBM binding z-score was found to be 3.8.

As for CCTACTGGGCCAAATGTCATTGATTCCAATGCTC, the PBM binding z-score came out at 0.265.

The sequence ACTGTTAGTTGACTTAGGGCAACCGATACGACGC gave a PBM binding z-score of 1.22.

The sequence ATCTAAAGGTCGAGGTGAGTATAGAGAAAGGGAA had a PBM binding z-score of 4.54.

In turn, CCTAGTTGGTCAAGGGCACACACGCTATAGGTAC came in with a PBM binding z-score of 1.41.

In turn, TCTTGTAGATCAACAGGAGGCTAAGAAAGATCGA gave a PBM binding z-score of 0.0636.

The sequence TCATATAGGTAAACAGGTGAAAATCCGTAAGTTA gave a PBM binding z-score of 0.838.

Take CGTCCAAGGTCTATGCTAGGTCAGTGAAAGCATT: the PBM binding z-score was determined as 1.52.

On to CGTCCAAGGTCAAGGTCAGTGGAAGAGACTCGAA, for which the PBM binding z-score was determined as 6.64.

In turn, AGAATGAGGTTATTAAGTTCAGGGAATTGCGGTC showed a PBM binding z-score of 2.35.

CCTTACGGGTCACTCCAGGTAATAGCATCGGAGT: the PBM binding z-score amounted to 4.2.

ATCGAAAGGACGACGAGGTGAGTATACACCGTTT showed a PBM binding z-score of 1.09.

Sequence CGTCCAAGGTCATAGGAGGTCAGTGAAGACAGAT came in with a PBM binding z-score of 6.63.

For the sequence GATACAGGGTCAAGGCCAGAGAACGCGTATTGAT, the PBM binding z-score was 5.35.

Turning to TCTATTAGTTGAAAGGCAACCGACGAGTCCGTTT, the PBM binding z-score was 0.248.

Turning to CCGACTGGGGCAAAGGTTACCATCCTCAGTACGA, the PBM binding z-score came to 3.56.

Consider TCTTGTAGATCAAGCAGGATAAGAAAGCCTGAGT, for which the PBM binding z-score was -0.278.

In turn, AGACCGAGGGCACGCTGAGTTGATAGCAGAGTAG had a PBM binding z-score of 2.22.

Regarding TCTAGTTGGTCACCGAGGTCACACACGACGGGTA, the PBM binding z-score was determined as 4.8.

Sequence CGTGCAAGGTCAGCAGGTCAGTGAAAGCGACGTG registered a PBM binding z-score of 6.54.

CCTCGCAGGACAACAGGAGGTCAGAGCTGCCAGA registered a PBM binding z-score of 2.79.

The sequence ATCTCTAGATAAAAGTTCAGTGAATCCCGAGGAT had a PBM binding z-score of 1.29.

CCTAGCAGGCCAGGGTCAATCAAGCATTTCGCTT registered a PBM binding z-score of 3.32.

TCTTGTACATCAAAGGTTAAGAAAGCCGAAGCCT yielded a PBM binding z-score of 1.84.

Turning to ACTATTAGTTGAGACGAGGGCAACCGTTAGGTTG, the PBM binding z-score is 0.448.

On to AGAATGAGGTTATTAAGATCAGGCAATTGCGGTC, for which the PBM binding z-score was determined as 1.05.

GCATATAGATAATACAAGGTGAAAGTCCGATTGT registered a PBM binding z-score of 0.441.

With GCTTGTAGATCAAGGTTAGGAAAGACTAAGCTAA, the PBM binding z-score is -0.139.

AGAATGATGTTATTAAGATCAGGGAATTGCGGTC gave a PBM binding z-score of 0.0118.

With CCGACTGGGGCAAAGGTTACCATTCTCAGTACGA, the PBM binding z-score amounted to 3.4.

For the sequence ATATGTAGGTTATCGGGTCATTTAGTTTGCGCAT, the PBM binding z-score is 3.19.

The sequence TCATATAGGTAAATGCTAGGTTAAAGTCCGATCT showed a PBM binding z-score of 0.772.
